Source: the supplement of paper PMC10105736

Key:
Test in all cases: MAPPIT interaction score (arbitrary units); higher = stronger binary interaction signal, active = hit call of the paper;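 active = MAPPIT score above the 99th percentile of random reference set scores in the same batch; inactive = at or below it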
CG12576 = conditions: MAPPIT configuration: N-C; pair source set: screen_4
CG13887 = conditions: MAPPIT configuration: N-C; pair source set: screen_3
CG6845 = conditions: MAPPIT configuration: N-C; pair source set: screen_4
Tim17b2 = conditions: MAPPIT configuration: N-C; pair source set: screen_4
CG12863 = conditions: MAPPIT configuration: N-N; pair source set: Curagen_high_conf
CG12607 = conditions: MAPPIT configuration: N-N; pair source set: Curagen_high_conf
CG17612 = conditions: MAPPIT configuration: N-C; pair source set: screen_4
CG30195 = conditions: MAPPIT configuration: N-N; pair source set: DPIM
Cp190 = conditions: MAPPIT configuration: N-C; pair source set: Lit-BM-16
Cpr72Ea = conditions: MAPPIT configuration: N-N; pair source set: Lit-BS-16
Trl = conditions: MAPPIT configuration: N-N; pair source set: Finley_Y2H
Ubc6 = molecular target: Ubc6
Zasp52 = conditions: MAPPIT configuration: N-N
fl(2)d = conditions: MAPPIT configuration: N-N; pair source set: screen_2
su(Hw) = conditions: pair source set: Lit-BM-16
CG12768 = conditions: MAPPIT configuration: N-N; pair source set: Curagen_low_conf
CG8281 = conditions: MAPPIT configuration: N-N; pair source set: screen_1
CG12963 = conditions: MAPPIT configuration: N-N; pair source set: Curagen_high_conf
CG30355 = conditions: MAPPIT configuration: N-C; pair source set: screen_4
Vha16-2 = conditions: MAPPIT configuration: N-C; pair source set: screen_3

Measured: MAPPIT interaction score
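Note: HEK293T cells with Epo stimulation, STAT-responsive firefly luciferase reporter, fold induction versus unstimulated cells divided by the larger fold induction of two negative controls lacking either bait or prey.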

B1: Tsf2 (protein)
chain: MASSLVFVALVGALCFTLANAQHHYDEHKTTRMVWCTKSQAEQYKCQNLTVAIERDRALFDEVFLNLTCFMAYSADECIHHIDREKAHITTLDAGDVFTAGRYNSLIPIMQEKLEGGFADYQSVAVIKKGSLPDLNNLRDMRNKRVCFPWVGSLAGWIVPIHTLQREGGMEVVDCNNQVKTAASYFNNSCAVYSLSDKHNPIGDNSDKLCTLCTGKIPGGRCSSADPYFGYEGAFKCLLEKGDVAFLRHSTVNEMLQTTEFKNIAPDTFELLCRDGRRASINDYRQCNWGQVPADAIVTSSARSFSDRKQYQQFLKRIAELYSDGTRDDQSRQGGQSFNSRNNINDQNAYGQFDNNDPYRTQNQYDQYRSERLDSSFAEERNQQDGTNTSILYEKFRIFESKRYGKPNLLFQDSSRALTVIPEDDQSFTKYLGPAINFIYGIRECPVPAMTLCVTSENELDKCIKMRTALKAHLLKPELICKKMHSHINCMQFIEAGKADISVFDAGDVYTGGLNYDLVPFMSEVYNLGEPEYYVVAVAKEDDPDTELTYLKGKNTCHTGINTAAGWTYPMALFISNGWIRPYGCDSVRAAAEYFTKSCVPGAISNEYNTGVPYDSMCDLCHGTSYRYCRRDASEEYYGHTGAFRCLVEGGGHVAFMKHTTVMESTGGKRKEWWARNALNDDFELLCTDGTRAEIQDYKRCNLGKVKANAVVTRGGVNYNETQMNAYINLLTYAQQLYGRKEVDAFSFSMFSSPIGHYDLIFQDATRQLQVIPPNKRRYDAYLGSDFMRARRITDCYAGASQLALSVGLLLVGSLVAML
inactive: CG12576 0.0626 | CG13887 -0.181 | CG6845 0.127 | Tim17b2 0.851

B2: Rab26 (protein)
chain: MASTAVGLGGGEGDPGAGGPPAGSAHPDDASSMSDDVFEDAETTQARIEELRRRPFGDGSYNPPAAPASVSASITTTTTQQQQQHHNPSHHHQSSHHQPSHHHHHHHHSQLSLTGSHHYHDDAIMAPVQRSATGYPGYRPSREAMQMYAYGTDDYDDDYNDGWRSYRYDEVDMHPAPSNAHQQPFDDTVNHKTILLGDSGVGKTSFLVKYNTGEFRLGSFSATVGIALTNKVVVVDGTRVKLQIWDTAGQERFRSVTHAYYRDAHALLLLYDVTNKTTYDNIRAWLGEIREYAQEDVVIVLIGNKADCSGSERQVKREDGERLGREHNVPFMETSAKTGLNVELSFTAVARQLKSRGYEHGDDGKFNVHDFVRDNTKARSVCAQCRNM
inactive: CG12863 1.43

B3: mod(mdg4) (protein)
chain: MADDEQFSLCWNNFNTNLSAGFHESLCRGDLVDVSLAAEGQIVKAHRLVLSVCSPFFRKMFTQMPSNTHAIVFLNNVSHSALKDLIQFMYCGEVNVKQDALPAFISTAESLQIKGLTDNDPAPQPPQESSPPPAAPHVQQQQIPAQRVQRQQPRASARYKIETVDDGLGDEKQSTTQIVIQTTAAPQATIVQQQQPQQAAQQIQSQQLQTGTTTTATLVSTNKRSAQRSSLTPASSSAGVKRSKTSTSANVMDPLDSTTETGATTTAQLVPQQITVQTSVVSAAEAKLHQQSPQQVRQEEAEYIDLPMELPTKSEPDYSEDHGDAAGDAEGTYVEDDTYGDMRYDDSYFTENEDAGNQTAANTSGGGVTATTSKAVVKQQSQNYSESSFVDTSGDQGNTEAQAATSASATKIPPRKRGRPKTKVEDQTPKPKLLEKLQAATLNEEASEPAVYASTTKGGVKLIFNGHLFKFSFRKADYSVFQCCYREHGEECKVRVVCDQKRVFPYEGEHVHFMQASDKSCLPSQFMPGESGVISSLSPSKELLMKNTTKLEEADDKEDEDFEEFEIQEIDEIELDEPEKTPAKEEEVDPNDFREKIKRRLQKALQNKKK
inactive: CG12607 0.232 | Cp190 1.09 | Cpr72Ea -2.84 | Trl -0.456 | Zasp52; pair source set: Curagen_low_conf 0.192 | Zasp52; pair source set: Lit-BS-16 -0.533 | fl(2)d -0.311 | su(Hw); MAPPIT configuration: N-C 0.885 | su(Hw); MAPPIT configuration: N-N 0.105
active: CG17612 4.86 | CG30195 2.59 | Ubc6; MAPPIT configuration: N-C, pair source set: screen_3 3.96 | Ubc6; MAPPIT configuration: N-N, pair source set: screen_2 5.53

B4: dod (protein)
chain: MPDAEQLPDGWEKRTSRSTGMSYYLNMYTKESQWDQPTEPAKKAGGGSAGGGDAPDEVHCLHLLVKHKGSRRPSSWREANITRTKEEAQLLLEVYRNKIVQQEATFDELARSYSDCSSAKRGGDLGKFGRGQMQAAFEDAAFKLNVNQLSGIVDSDSGLHIILRKA
inactive: CG12768 0.142 | CG8281 -0.114

B5: csw (protein)
chain: MSSRRWFHPTISGIEAEKLLQEQGFDGSFLARLSSSNPGAFTLSVRRGNEVTHIKIQNNGDFFDLYGGEKFATLPELVQYYMENGELKEKNGQAIELKQPLICAEPTTERWFHGNLSGKEAEKLILERGKNGSFLVRESQSKPGDFVLSVRTDDKVTHVMIRWQDKKYDVGGGESFGTLSELIDHYKRNPMVETCGTVVHLRQPFNATRITAAGINARVEQLVKGGFWEEFESLQQDSRDTFSRNEGYKQENRLKNRYRNILPYDHTRVKLLDVEHSVAGAEYINANYIRLPTDGDLYNMSSSSESLNSSVPSCPACTAAQTQRNCSNCQLQNKTCVQCAVKSAILPYSNCATCSRKSDSLSKHKRSESSASSSPSSGSGSGPGSSGTSGVSSVNGPGTPTNLTSGTAGCLVGLLKRHSNDSSGAVSISMAEREREREREMFKTYIATQGCLLTQQVNTVTDFWNMVWQENTRVIVMTTKEYERGKEKCARYWPDEGRSEQFGHARIQCVSENSTSDYTLREFLVSWRDQPARRIFHYHFQVWPDHGVPADPGCVLNFLQDVNTRQSHLAQAGEKPGPICVHCSAGIGRTGTFIVIDMILDQIVRNGLDTEIDIQRTIQMVRSQRSGLVQTEAQYKFVYYAVQHYIQTLIARKRAEEQSLQVGREYTNIKYTGEIGNDSQRSPLPPAISSISLVPSKTPLTPTSADLGTGMGLSMGVGMGVGNKHASKQQPPLPVVNCNNNNNGIGNSGCSNGGGSSTTSSSNGSSNGNINALLGGIGLGLGGNMRKSNFYSDSLKQQQQREEQAPAGAGKMQQPAPPLRPRPGILKLLTSPVIFQQNSKTFPKT
inactive: CG12963 -0.144

B6: Cys (protein)
chain: MNVVKSLCILGLVLVSLIATQAADEQVVGGVSQLEGNSRKEALELLDATLAQLATGDGPSYKAINVTSVTGQVVAGSLNTYEVELDNGSDKKQCTVKIWTQPWLKENGTNIKIKCSGDDGELDRTW
inactive: CG12576 -0.0839 | CG30355 2.13 | Vha16-2 0.0929
